Compound activity deposited in PubChem BioAssay by Broad Institute.
STK33 inh: STK33 kinase inhibitors, primary screen, biochemical, luminescence, ADP-Glo, MBP substrate; Serine/threonine-protein kinase 33 (Homo sapiens), Q9BYT3; inhibition, % at 12.5 µM; 27,000 tested, 0.44% active; AID 2322, 2010; in the data active means inhibition above about 20%; inconclusive means no clear call, values can overlap the other calls
Target sequence (Q9BYT3 whole entry, looked up): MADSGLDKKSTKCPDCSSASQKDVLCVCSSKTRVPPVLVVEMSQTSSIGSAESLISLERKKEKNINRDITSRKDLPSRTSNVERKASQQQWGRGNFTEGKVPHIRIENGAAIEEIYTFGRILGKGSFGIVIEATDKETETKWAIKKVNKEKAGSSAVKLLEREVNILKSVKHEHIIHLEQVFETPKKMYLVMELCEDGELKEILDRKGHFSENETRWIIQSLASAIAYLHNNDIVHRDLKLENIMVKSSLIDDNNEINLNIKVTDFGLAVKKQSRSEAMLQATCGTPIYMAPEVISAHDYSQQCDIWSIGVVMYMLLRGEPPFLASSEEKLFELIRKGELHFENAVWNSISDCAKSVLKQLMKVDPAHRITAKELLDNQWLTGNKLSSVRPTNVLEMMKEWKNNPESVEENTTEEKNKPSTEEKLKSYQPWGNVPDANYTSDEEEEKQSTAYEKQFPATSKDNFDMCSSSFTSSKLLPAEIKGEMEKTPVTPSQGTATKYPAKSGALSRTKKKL
PD-1 reversal: activators reversing PD-1 mediated T-cell inhibition, primary screen, luminescence, primary human CD4 T cells, PD-L1 beads | 29,000 tested, under 10 active | CellTiter-Glo 96 h | AID 2316, 2010 | activation, % (test concentration not listed); call rule not given here
NOMO-1 viab: NOMO-1 AML cell viability reduction, primary screen, STK33 inhibitor project, CellTiter-Glo luminescence. AID 2330, 2010. inhibition, % (concentration not given with the values). 37,000 tested, 7.5% active. NOMO-1 AML viability, 72 h; in the data active means inhibition above about 80%; inconclusive means no clear call, values can overlap the other calls
A number is an active result; i = inactive; ? = inconclusive; nt = no result shown. Shown is part of a subset that was picked to be rich in hits.

SMILES	STK33 inh	PD-1 reversal	NOMO-1 viab
CC(=O)c1cn(CC(=O)Nc2ccccc2)c2ccccc12	i	i	i
C[C@@H]1[C@H]2[C@H](OC3O[C@H](CO)[C@@H](O)[C@H](O)[C@H]3O)OC=C(C(=O)O)[C@H]2C[C@@H]1O (stereo partly specified)	i	i	i
CN1C(=O)c2cccc3cccc(c23)[S+]1c1ccccc1C(=O)O (stereo unspecified)	i	i	i
COc1cccc(C(=O)NC(NCC2CCCO2)(C(F)(F)F)C(F)(F)F)c1 (stereo unspecified)	nt	i	i
C[C@H]1CN([C@@H](C)CO)C(=O)Cc2cc(NC(=O)Nc3ccc(F)cc3)ccc2O[C@@H]1CN(C)Cc1ccc(C(F)(F)F)cc1	i	nt	117
Cc1ccc(-c2nnc3c4ccccc4c(C)nn23)cc1S(=O)(=O)NCc1cccnc1	i	i	i
Cn1c(=O)c(Nc2ccccc2)c2c3c(cccc31)C(=O)c1ccccc1-2	nt	i	i
C[C@H](CO)N1C[C@H](C)[C@H](CN(C)Cc2ccc(C(=O)Nc3ccccc3N)cc2)Oc2ccc(NC(=O)Cc3ccccc3)cc2C1=O	nt	i	103.6
Cc1ccc(-c2noc(CCC(=O)NC(C)(C)C)n2)cc1	i	i	i
C[C@H](CO)N1C[C@H](C)[C@@H](CN(C)Cc2ccc(Oc3ccccc3)cc2)Oc2ccc(NC(=O)Nc3ccc4c(c3)OCO4)cc2C1=O	nt	i	i
CCc1ccccc1OCC(=O)Nc1sc2c(c1C(N)=O)CCCC2	i	i	i
Cc1ccc(C)c(NC(=O)Cn2cnc3ccccc3c2=O)c1	i	nt	i
COC(=O)c1cc(OC)c(OC)cc1NC(=O)C1c2ccccc2Oc2ccccc21	i	i	i
Oc1ccc(CNc2cccc(C(F)(F)F)c2)c2cccnc12	nt	i	104.4
C[C@H]1CN([C@@H](C)CO)C(=O)c2cccc(NC(=O)c3cnccn3)c2O[C@H]1CN(C)Cc1ccc(C(=O)Nc2ccccc2N)cc1	nt	i	129
C[C@@H]1CCCCO[C@@H](CN(C)S(=O)(=O)c2cccs2)[C@@H](C)CN([C@H](C)CO)C(=O)c2cc(NC(=O)Nc3ccc(C(F)(F)F)cc3)ccc2O1	i	nt	i
COc1ccc(NC(=O)Nc2ccc3c(c2)C(=O)N([C@@H](C)CO)C[C@@H](C)[C@@H](CN(C)Cc2ccc(C(F)(F)F)cc2)O3)cc1	i	i	?
Cc1ccc(-c2nc3ccccc3[nH]2)cc1NC(=O)COc1ccccc1[N+](=O)[O-]	i	i	119.1
CC(C)(C)C1CCc2c(sc(NC(=O)COc3ccccc3Cl)c2C(N)=O)C1 (stereo unspecified)	i	i	104
COc1ccc(-c2nnc(SCC(=O)Nc3cccc(C(C)=O)c3)n2-c2ccccc2)cc1	i	nt	i
C[C@H](CO)N1C[C@H](C)[C@H](CN(C)S(=O)(=O)c2ccc(Cl)cc2)Oc2ccc(NC(=O)Nc3ccc(F)cc3)cc2CC1=O	i	i	125
O=C1c2ccccc2-c2c(NCCc3ccccc3)c(=O)[nH]c3cccc1c23	nt	i	115
COc1cccc2c1C(=O)c1c(O)c3c(c(O)c1C2=O)C[C@@](O)(C(=O)CO)C[C@@H]3OC1CC(N)C(O)C(C)O1 (stereo partly specified)	i	i	97.9
NCCCCCCNS(=O)(=O)c1cccc2ccccc12	i	i	84
O=C(/C=C/c1ccccc1)CC(O)CCc1ccccc1 (stereo unspecified)	i	i	i
SMILES	STK33 inh	PD-1 reversal	NOMO-1 viab
COc1ccc(NC(=O)Nc2ccc3c(c2)CC(=O)N([C@@H](C)CO)C[C@H](C)[C@H](CN(C)S(=O)(=O)c2ccc(F)cc2)O3)cc1	i	nt	110
CC(=O)NC(=O)C1C=C2C=CC=CC2OC1=Nc1ccc(C(F)(F)F)cc1 (stereo unspecified)	nt	i	i
O=C(COc1ccc(Cl)cc1Br)Nc1ccccc1C(=O)NC1CCCCC1	i	i	i
O=C(CCS(=O)(=O)c1ccc2ccccc2c1)Nc1ccccc1	i	i	i
CC(C)NC(=O)Nc1ccc2c(c1)C(=O)N([C@H](C)CO)C[C@@H](C)[C@@H](CN(C)Cc1ccc(C(=O)Nc3ccccc3N)cc1)O2	nt	i	i
CN(C)S(=O)(=O)c1ccc(NC(=O)CCC(=O)O)cc1	i	i	i
Cc1cc(C)c(NC(=O)CN(C)S(=O)(=O)c2ccc(F)cc2)c(C)c1	i	i	i
C[C@@H]1CN([C@@H](C)CO)C(=O)Cc2cc(NC(=O)Nc3ccccc3)ccc2O[C@@H]1CN(C)S(=O)(=O)c1ccc(Cl)cc1	i	i	i
COc1ccc(OC)c(NC(=O)CSc2nnc(-c3ccccc3)n2C)c1	i	nt	i
CC(C)NC(=O)Nc1ccc2c(c1)C(=O)N([C@@H](C)CO)C[C@@H](C)[C@@H](CN(C)Cc1ccncc1)O2	i	i	i
COc1ccc(S(=O)(=O)NCCc2c[nH]c3ccccc23)c2ccccc12	i	nt	i
CC1(C)CCc2cc(C3SCCS3)ccc2O1	nt	i	i
COc1ccc(-c2noc(CCCN3C(=O)c4ccccc4C3=O)n2)cc1OC	i	i	i
C[C@H](CO)N1C[C@H](C)[C@H](CN(C)S(=O)(=O)c2ccccc2)Oc2ccc(NC(=O)Nc3ccc(F)cc3)cc2CC1=O	i	i	95
C[C@@H]1CN([C@H](C)CO)C(=O)Cc2cc(NC(=O)NC3CCCCC3)ccc2O[C@@H]1CN(C)Cc1ccc(Cl)c(Cl)c1	i	i	113.7
C[C@H]1CN([C@@H](C)CO)C(=O)Cc2cc(NC(=O)Nc3cccc4ccccc34)ccc2O[C@@H]1CN(C)Cc1ccc(C(=O)O)cc1	i	i	i
C[C@@H]1CC[C@]2(C(=O)O)CC[C@]3(C(=O)O)C(=CCC4[C@@]5(C)CC[C@H](O[C@@H]6O[C@H](C)[C@H](O)[C@H](O)[C@H]6O)C(C)(C)C5CC[C@]43C)C2[C@H]1C (stereo partly specified)	i	nt	nt
O=C1S/C(=C\c2ccc(N3CCOCC3)o2)C(=O)N1c1ccccc1	nt	i	132
O=C(COc1ccccc1[N+](=O)[O-])Nc1ccc2oc(-c3cccc(Br)c3)nc2c1	i	i	i
COc1ccc(OC)c(S(=O)(=O)N2CCC(C(=O)Nc3cccc(C(C)=O)c3)CC2)c1	i	i	i
COc1ccc(CCNC(=S)N2CCN(c3ncccn3)CC2)cc1OC	i	i	i
CCOC(=O)c1cnn(C(=O)Cc2cccc(OC)c2)c1N	nt	i	i
Cn1c(SCC(=O)Nc2ccccc2)nc2sc3c(c2c1=O)CCC3	i	i	i
